The text below walks through data of PubChem BioAssay AID588358 (NMMLSC, 2011).

The whole screen tested about 310,000 compounds, of which about 1,500 (0.48%) were called active. The list comes from a sample in which actives are over-represented; it also holds similar structures and randomly drawn compounds. A number with no mark means an inactive call.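 The calls were made as follows: active = binding more than 3 SD below its plate's average and above zero; inconclusive = below that plate limit but binding exactly zero; inactive = the rest.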

The target of this assay is Desmoglein-3 (Homo sapiens) (UniProt P32926). Nature of the assay: blockers of anti-DSG3 scFv binding – biochemical, bead-based, flow cytometry, scFv-GFP, primary screen (AID 588358).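 Also: hits lower antibody fragment binding to DSG3.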 As to conditions: DSG3-coupled beads, at 10 µM, active compounds read low. For orientation: A flow cytometer gives signals particle by particle.
Sequence of Desmoglein-3 (Homo sapiens) (P32926 whole entry, looked up, the tested form may be a part): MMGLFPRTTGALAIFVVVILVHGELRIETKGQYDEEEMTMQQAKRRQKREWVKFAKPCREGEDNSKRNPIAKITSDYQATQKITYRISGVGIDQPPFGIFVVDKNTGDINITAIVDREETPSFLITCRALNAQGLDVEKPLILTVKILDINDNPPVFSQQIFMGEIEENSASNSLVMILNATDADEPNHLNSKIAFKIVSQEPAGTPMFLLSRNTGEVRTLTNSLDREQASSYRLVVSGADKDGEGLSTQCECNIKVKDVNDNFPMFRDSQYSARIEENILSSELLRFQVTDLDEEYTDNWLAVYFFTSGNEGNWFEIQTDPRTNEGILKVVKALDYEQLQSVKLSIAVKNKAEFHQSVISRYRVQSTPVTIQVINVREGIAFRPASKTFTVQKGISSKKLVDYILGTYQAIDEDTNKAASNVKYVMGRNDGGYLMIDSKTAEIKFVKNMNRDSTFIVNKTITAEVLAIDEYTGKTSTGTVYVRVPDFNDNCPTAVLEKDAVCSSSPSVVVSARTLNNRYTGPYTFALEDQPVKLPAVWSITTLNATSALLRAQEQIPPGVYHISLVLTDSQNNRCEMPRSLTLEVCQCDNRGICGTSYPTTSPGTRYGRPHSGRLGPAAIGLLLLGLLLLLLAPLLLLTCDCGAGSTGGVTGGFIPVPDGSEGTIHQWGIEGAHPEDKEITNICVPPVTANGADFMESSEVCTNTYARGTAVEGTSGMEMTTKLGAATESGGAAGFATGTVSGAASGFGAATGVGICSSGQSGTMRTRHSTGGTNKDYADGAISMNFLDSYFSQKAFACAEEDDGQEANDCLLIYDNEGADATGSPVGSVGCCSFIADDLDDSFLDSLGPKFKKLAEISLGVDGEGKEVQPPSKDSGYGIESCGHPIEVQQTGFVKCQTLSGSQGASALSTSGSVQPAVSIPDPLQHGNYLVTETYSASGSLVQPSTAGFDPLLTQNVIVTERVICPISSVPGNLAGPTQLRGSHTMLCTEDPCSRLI
In the case of `CC1CCCC(NC(=O)COC(=O)c2ccccc2C(=O)N(C)C2CCCCC2)C1C` (stereo not drawn), the binding (percent of control) was 98.5%.

For the compound `CCOC(=O)c1cc(-c2sc(NC(=O)c3ccccc3)nc2C)n(-c2ccc(Br)cc2)n1`, the binding (percent of control) was 102%.

For the compound `CCOC(=O)c1c(C)[nH]c(C)c1C(=O)COC(=O)/C=C/c1cccc([N+](=O)[O-])c1`, the binding (percent of control) is 98.5%.

Turning to `COc1cc(-c2nnn(CC(=O)NCc3ccccc3)n2)cc(OC)c1OC`, the binding (percent of control) was 89.3%. In the case of `COc1ccc(C(CNC(=O)CSc2ccccc2)N2CCOCC2)cc1` (stereo not drawn), the binding (percent of control) is 100%.

Regarding `C[C@@H]1CN([C@@H](C)CO)C(=O)c2c(c3ccccc3n2C)-c2ccccc2CO[C@H]1CN(C)C(=O)C1CC1`, the binding (percent of control) is 101%. In the case of `COc1cc(C=NC2CCCCC2)ccc1O` it was 106%; in that of `O=C(N/N=C\c1cccnc1)c1cc(-c2ccccc2)nc2c(Cl)cccc12`, 111%.

Take `Cc1ccc(S(=O)(=O)/N=C2\C=C(NS(=O)(=O)c3ccc(C)cc3)C(=O)c3ccccc32)cc1`: the binding (percent of control) was 97.2%. As for `CC(C)(C)C(=O)OCc1nc(-c2ccc(O)c(O)c2)cs1`, the binding (percent of control) is 103%.

As to `CCOC(=O)c1c(NC(=O)COC(=O)c2ccc(S(=O)(=O)C(F)F)cc2)sc(C(=O)N(C)C)c1C`, the binding (percent of control) is 100%. In the case of `Cc1cccc(OCCNC(=O)CSc2ccc(C(F)(F)F)cc2[N+](=O)[O-])c1`, the binding (percent of control) is 114%. As to `O=C(NCCOc1ccccc1)N1[C@H]2CC[C@@H]1C=C(c1ccc(F)cc1OCc1ccccc1)C2`, the binding (percent of control) is 107%.

Consider `O=C(CCc1ccc(O)cc1)NN=Cc1cc(Br)ccc1O`, for which the binding (percent of control) is 106%.

For the compound `CCN(CC)C(=O)C(C)N1c2cccc3cccc(c23)S1(=O)=O` (stereo not drawn), the binding (percent of control) was 98.7%.

In the case of `COc1ccc(/C=C2\SC(=S)N(CCCC(=O)NC3CCCC3)C2=O)cc1OC`, the binding (percent of control) is 109%. In the case of `C=CCN(CC=C)S(=O)(=O)c1ccc(C(=O)Nc2sc3c(c2C(N)=O)CCCCC3)cc1` it was 110%; in that of `O=c1ccc(-c2ccc(S(=O)(=O)Nc3ccccc3)o2)n[nH]1`, 110%. With `O=C(CSc1ccc(-c2ccccn2)nn1)Nc1ccccc1`, the binding (percent of control) is 101%. On to `Cc1cccc(C(=O)NC2CCN(CC(=O)Nc3cccc(Cl)c3)CC2)c1`, for which the binding (percent of control) was 92.9%. As for `COc1ccc(N2CCN(c3ccc([N+](=O)[O-])nc3)CC2)cc1`, the binding (percent of control) is 77.8%. For `COc1ccc(-n2cc(CNC3CCOCC3)c(-c3cccc(F)c3)n2)cc1` the value was 21.8% (active). As for `C#CCOc1ccc(/C=C2/C(=O)ON=C2C)cc1OCC`, the binding (percent of control) was 111%. Take `NS(=O)(=O)c1ccc(NC(=O)COC(=O)c2cc3ccccc3oc2=O)cc1`: the binding (percent of control) is 9.15% (active). Consider `Cc1ccc(/C=N/NC(=O)c2cc3ccccc3cc2O)o1`, for which the binding (percent of control) is 111%.

As to `Cc1ccc(OCCNC(=O)CCNS(=O)(=O)c2ccc(Br)cc2)cc1`, the binding (percent of control) is 107%. Consider `Cc1cc(C)n(-c2ccc3nncn3n2)n1`, for which the binding (percent of control) was 99%. With `O=C(c1cc(-c2ccc(F)cc2)on1)N1CCN(c2ccc(F)cc2)CC1`, the binding (percent of control) was 91%. For `COc1cc(C(=O)N2CCOC23CCN(Cc2ccccc2)CC3)cc(OC)c1OC` the value was 108%.

In the case of `Cc1nnc(SCC(=O)Nn2cnnc2)s1`, the binding (percent of control) is 89.8% (active).

With `CCN1C(=O)[C@H]2[C@@H](c3ccc(C(F)(F)F)cc3)N[C@]3(CCCN(Cc4ccc(Br)cc4)C3=O)[C@H]2C1=O`, the binding (percent of control) was 111%. For `O=C(O)C1CCCN1c1nc(Cl)ccc1[N+](=O)[O-]` (stereo not drawn) the value was 90.2%. `COc1cccc(NC(=O)[C@H](Cc2c[nH]c3ccccc23)NC(=O)[C@@H]2Cc3ccccc3CN2)c1`: the binding (percent of control) is 63.9% (active). As to `O=c1[nH]c(-c2cccs2)nc2ccccc12`, the binding (percent of control) is 98.9%.

With `O=C(Nc1cc(F)ccc1F)c1ccc2c(=O)n3c(nc2c1)CCC3`, the binding (percent of control) was 98.5%. Take `C[C@@H]1CN([C@@H](C)CO)C(=O)CCCn2nncc2CO[C@H]1CN(C)Cc1ccc(C(F)(F)F)cc1`: the binding (percent of control) is 103%. In the case of `Cc1ccc(C(=O)N2CCCc3ccccc32)c(Cl)c1` it was 104%; in that of `O=C(CC(=O)c1cccnc1)c1ccccc1`, 66.2% (active); in that of `CCOc1cc(/C=N/NC(=O)c2c(C)nc3ccc(Cl)cn23)ccc1O`, 108%. For the compound `COc1ccc(CCNC(=S)N2CCN(S(=O)(=O)c3ccc(F)cc3)CC2)cc1`, the binding (percent of control) is 63.3% (active). On to `CCOc1cc(N2CCOCC2)c(OCC)cc1NC(=O)C1=NN(c2cccc(C)c2)C(=O)CC1`, for which the binding (percent of control) was 102%. On to `O=C(COC(=O)c1ccc(S(=O)(=O)N2CCCCCC2)cc1)Nc1ccccc1C(F)(F)F`, for which the binding (percent of control) is 109%. With `COc1cccc(NC(=O)CN(C)C(=O)c2cc(Cl)nc3ccccc23)c1`, the binding (percent of control) is 80.8% (active). In the case of `O=C(NCCc1cccc(F)c1)C1CC(O)CN1C(=O)Nc1ccccc1` (stereo not drawn) it was 94.3%.

Turning to `CCC(=C/c1sc2ccc3ccccc3c2[n+]1C)/C=C1\Sc2ccc3ccccc3c2N1C`, the binding (percent of control) is 75% (active).

In the case of `CCOC(=O)C1CCN(C(=O)/C=C/c2cc(OC)c(OC)c(OC)c2)CC1`, the binding (percent of control) was 101%.

With `O=C(NNC(=O)c1cccnc1)Nc1ccccc1`, the binding (percent of control) was 103%. As to `COc1ccc(Cl)cc1NC(=O)CN(C)C(=O)c1cn(-c2ccccc2)nc1-c1cccs1`, the binding (percent of control) was 112%. With `Cn1ncc([N+](=O)[O-])c1C(=O)Nc1cc(Cl)ccc1Cl`, the binding (percent of control) was 102%. As to `Cc1ccc(S(=O)(=O)N2C[C@H]3n4c(=O)ccc(=O)n4C[C@H](OC(=O)NC4CCCC4)[C@@]3(O)C2)cc1`, the binding (percent of control) was 103%. As to `COCC1CCCCN1C(=O)c1cc(COc2ccc(C)c(C)c2)on1` (stereo not drawn), the binding (percent of control) was 101%. As for `CN(C)c1cc[n+](Cc2ccccc2)cc1`, the binding (percent of control) is 99.9%. For `Cc1ccnc(SC2CC(=O)N(c3ccccc3)C2=O)n1` (stereo not drawn), the binding (percent of control) was 95.7%. With `COc1ccc(NC(=O)CSc2ncnc3[nH]ncc23)cc1`, the binding (percent of control) was 106%. As for `Cc1ccc(-c2ccc(CN3C(C)C(=O)N(Cc4cn(CCC5OCCCO5)nn4)CCS3(=O)=O)cc2)cc1` (stereo not drawn), the binding (percent of control) is 104%.

As to `O=C(COC(=O)/C=C/c1ccc(Cl)cc1)NC1CCS(=O)(=O)C1` (stereo not drawn), the binding (percent of control) was 107%. In the case of `Cc1ccc(-c2ccc(/C=N/NC(=O)CN3CCOCC3)o2)cc1[N+](=O)[O-]` it was 101%.

On to `COC(=O)Cn1c(=NC(=O)c2cc(OC)c(OC)c(OC)c2)sc2cc(OC)ccc21`, for which the binding (percent of control) was 88.6% (active). In the case of `O=C(OCc1ccccc1)N1CCC2CC1c1cc(N3CCN(S(=O)(=O)c4cc(Cl)cc(Cl)c4)CC3)ccc12` (stereo not drawn), the binding (percent of control) was 100%. Turning to `COc1ccc(S(=O)(=O)N2CCC(C(=O)NCCC(=O)NCCc3cccc(F)c3)CC2)cc1`, the binding (percent of control) is 99%.

`Cc1ccc(NC(=O)Cn2sc3ccccc3c2=O)cc1`: the binding (percent of control) is 58.5% (active). Take `CCOC(=O)c1c(CN2CCOCC2)n(-c2ccccc2)c2ccc(O)cc12`: the binding (percent of control) is 107%. Regarding `Cc1ccc(S(=O)(=O)NCCNC(C)c2ccc(Br)cc2)cc1` (stereo not drawn), the binding (percent of control) is -19.8% (active). For `c1ccc(Cn2nnc3c(NCC4CC4)ncnc32)cc1` the value was 101%; for `Cc1ccccc1OS(=O)(=O)c1cccc([N+](=O)[O-])c1`, 100%; for `COc1ccc(NC(=O)CS(=O)(=O)c2ccccc2)cc1`, 103%. For `COC(=O)c1ccccc1N=NNc1ccc([N+](=O)[O-])cc1` the value was 104%.

`Cc1ccc(C(=O)OCC(=O)NC2CCCCCCC2)cc1C`: the binding (percent of control) was 97%.

With `Cc1cccc(NC(=O)CSCC(=O)Nc2nnc(C3CC3)s2)c1`, the binding (percent of control) was 105%.

Take `COc1ccc(-c2cn3ccsc3n2)cc1`: the binding (percent of control) is 107%. Consider `O=S(=O)(c1ccccc1)c1nc(-c2ccccc2F)oc1NCc1cccnc1`, for which the binding (percent of control) was 91.8% (active). Turning to `CCc1noc(C)c1C(=O)OCC(=O)c1ccc(NC(=O)CC(C)C)cc1`, the binding (percent of control) was 106%. As to `CCc1ccc(NC(=O)Cn2nnc(C(=O)NCc3ccc(OC)cc3)c2N)cc1`, the binding (percent of control) was 106%.

On to `COC(=O)c1sccc1NC(=O)c1cc(OC)c(OC)c(OC)c1`, for which the binding (percent of control) is 81.8%. For `Cc1ccc(S(=O)(=O)c2nc(NCCCn3ccnc3)sc2Cl)cc1` the value was 98.5%; for `O=C(NCC(F)(F)F)c1ccc(S(=O)(=O)NCCc2ccc3c(c2)OCCO3)cc1`, 97.1%.

`Cc1cccc(C(=O)C(O)(c2ccccc2)C2CCCCC2=O)c1` (stereo not drawn): the binding (percent of control) was 106%. As for `O=C(c1ccc(N2CCCC2=O)cc1)N1CCN(c2ccc(C(F)(F)F)cc2[N+](=O)[O-])CC1`, the binding (percent of control) was 99%. Regarding `O=C(NCC(=O)N1CCCC(C(F)(F)F)C1)c1ccccc1F` (stereo not drawn), the binding (percent of control) was 98.7%. For `O=C(O)c1ccc(NN=CC2=C(N3CCOCC3)/C(=C/c3ccccc3)CC2)cc1` the value was 109%. Regarding `CCOc1ccc(Cn2nnc(C(=O)Nc3ccc(OC)cc3OC)c2N)cc1`, the binding (percent of control) was 81.7% (active). Take `Cc1ccc(NC(=O)Cn2c(C)csc2=O)cc1`: the binding (percent of control) was 92.9%. As for `CCOc1cc(N2CCOCC2)c(OCC)cc1NC(=O)c1ccc(C)s1`, the binding (percent of control) was 72.7% (active). Turning to `FC(F)(F)C1CCCN(c2nsc3ccccc23)C1` (stereo not drawn), the binding (percent of control) is 59.3% (active). As to `COc1ccc(NC(=O)[C@H](NC(=O)[C@@H]2Cc3ccccc3CN2)c2ccccc2)cc1`, the binding (percent of control) was 103%. With `COc1ccc(N2CCN(c3ccc([N+](=O)[O-])cc3Cl)CC2)cc1`, the binding (percent of control) was -9.48% (active). Take `O=C(C1=C(O)C(=O)N(Cc2ccccc2)C1c1cccnc1)c1ccco1` (stereo not drawn): the binding (percent of control) is 64.8% (active). As to `CN1OC[C@@H]2CN(C(=O)c3ccc(-c4ccccc4)cc3)[C@H](c3ccc(-c4cccc(F)c4)cc3)C[C@@H]21`, the binding (percent of control) is 98.8%.
